Experiment in all cases: DAPPL (digital affinity profiling via proximity ligation, sequencing); 10 mM Tris-HCl pH 7.5, 50 mM NaCl, 1 mM DTT, 4% glycerol, room temperature, 30 min; GST-TFs on glutathione beads, 16-mer random dsDNA library, 0.1% formaldehyde crosslink after washing; high values mean tight binding
What all share (details): protein: recombinant; tags: N-terminal GST; dsDNA, one strand shown

One test addresses T1, FLI1 (Homo sapiens, UniProt Q01543 1-452).
T1 sequence: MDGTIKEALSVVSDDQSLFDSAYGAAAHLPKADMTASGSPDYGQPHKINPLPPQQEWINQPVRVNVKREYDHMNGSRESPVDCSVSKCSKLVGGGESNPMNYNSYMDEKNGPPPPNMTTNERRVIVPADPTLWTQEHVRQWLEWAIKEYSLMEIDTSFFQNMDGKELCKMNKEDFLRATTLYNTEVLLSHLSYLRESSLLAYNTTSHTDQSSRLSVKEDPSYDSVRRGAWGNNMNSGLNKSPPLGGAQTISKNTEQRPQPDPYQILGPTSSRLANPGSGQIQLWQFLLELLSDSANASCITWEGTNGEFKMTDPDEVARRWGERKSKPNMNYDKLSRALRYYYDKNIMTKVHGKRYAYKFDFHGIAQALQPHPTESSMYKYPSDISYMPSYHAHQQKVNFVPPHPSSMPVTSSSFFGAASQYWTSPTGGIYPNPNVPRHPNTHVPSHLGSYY
The procedure, abridged: (§1)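 Each value of binding signal is a hexamer's read frequency for a factor divided by the same hexamer's frequency in the tag-only sample. Barcoded, bead-captured GST fusions of human transcription factors made in yeast were pooled with that sample and incubated with 200 nmole of a random double-stranded 16-mer DNA library in Tris/NaCl/DTT/glycerol buffer at room temperature for 30 min. Washing, 0.1% formaldehyde crosslinking, proximity ligation, PCR and Illumina NextSeq500 sequencing followed.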

For a further test, the target named is T2, ELK1 (Homo sapiens, UniProt P19419 1-428).
T2 sequence: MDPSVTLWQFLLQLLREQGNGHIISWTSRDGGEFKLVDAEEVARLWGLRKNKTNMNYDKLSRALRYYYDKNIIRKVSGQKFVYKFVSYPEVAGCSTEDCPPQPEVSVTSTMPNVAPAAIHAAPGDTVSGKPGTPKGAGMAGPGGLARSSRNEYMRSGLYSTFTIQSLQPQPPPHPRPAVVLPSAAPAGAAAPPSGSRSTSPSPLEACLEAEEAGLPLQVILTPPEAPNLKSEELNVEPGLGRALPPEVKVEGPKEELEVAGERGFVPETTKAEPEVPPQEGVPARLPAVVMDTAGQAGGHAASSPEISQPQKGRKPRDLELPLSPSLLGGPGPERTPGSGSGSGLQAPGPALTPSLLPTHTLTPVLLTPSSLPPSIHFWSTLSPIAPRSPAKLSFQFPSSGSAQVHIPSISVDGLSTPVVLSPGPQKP
The essentials:
as §1

The next test concerns the target T3, GABPA (Homo sapiens, UniProt Q06546 1-454).
T3 sequence: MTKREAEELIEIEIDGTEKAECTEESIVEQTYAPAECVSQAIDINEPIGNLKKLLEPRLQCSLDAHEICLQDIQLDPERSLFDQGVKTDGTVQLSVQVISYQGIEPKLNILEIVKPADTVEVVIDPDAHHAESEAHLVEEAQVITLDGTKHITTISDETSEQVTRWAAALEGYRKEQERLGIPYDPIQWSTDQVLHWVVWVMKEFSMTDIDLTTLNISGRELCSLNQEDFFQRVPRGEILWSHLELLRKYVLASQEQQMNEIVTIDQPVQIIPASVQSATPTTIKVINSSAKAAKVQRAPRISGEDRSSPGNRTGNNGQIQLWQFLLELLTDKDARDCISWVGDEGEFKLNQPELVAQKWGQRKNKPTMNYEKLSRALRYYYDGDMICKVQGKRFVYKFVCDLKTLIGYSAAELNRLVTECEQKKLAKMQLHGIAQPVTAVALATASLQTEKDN
The essentials:
as §1

For another test, the target named is T4, ERG (Homo sapiens, UniProt P11308 1-479).
T4 sequence: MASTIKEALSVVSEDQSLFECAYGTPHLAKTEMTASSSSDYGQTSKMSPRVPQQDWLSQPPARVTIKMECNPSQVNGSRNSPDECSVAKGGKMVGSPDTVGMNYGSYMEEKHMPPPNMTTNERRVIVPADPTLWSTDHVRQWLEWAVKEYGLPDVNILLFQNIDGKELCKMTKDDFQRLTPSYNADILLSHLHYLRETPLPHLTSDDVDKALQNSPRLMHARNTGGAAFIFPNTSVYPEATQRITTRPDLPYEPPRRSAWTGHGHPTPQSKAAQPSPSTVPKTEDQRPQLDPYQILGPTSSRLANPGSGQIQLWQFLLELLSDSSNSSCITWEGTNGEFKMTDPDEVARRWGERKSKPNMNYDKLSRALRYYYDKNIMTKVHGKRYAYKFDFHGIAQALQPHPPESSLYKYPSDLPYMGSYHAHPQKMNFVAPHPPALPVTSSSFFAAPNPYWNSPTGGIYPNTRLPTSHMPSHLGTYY
The essentials: as §1

In the next test the target is ELF1 (Homo sapiens, UniProt P32519 1-619). The essentials: as §1
The next test deals with T5, EHF (Homo sapiens, UniProt Q9NZC4 1-300).
T5 sequence: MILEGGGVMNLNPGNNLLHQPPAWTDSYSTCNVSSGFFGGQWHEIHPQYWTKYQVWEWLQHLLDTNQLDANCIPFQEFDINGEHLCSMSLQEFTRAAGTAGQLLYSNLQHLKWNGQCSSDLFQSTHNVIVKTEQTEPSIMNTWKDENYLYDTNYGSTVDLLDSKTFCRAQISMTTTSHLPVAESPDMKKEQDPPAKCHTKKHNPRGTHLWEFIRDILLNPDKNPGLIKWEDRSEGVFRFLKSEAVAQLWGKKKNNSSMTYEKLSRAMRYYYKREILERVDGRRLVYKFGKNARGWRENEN
The essentials: as §1

Another test deals with SPI1 (Homo sapiens, UniProt P17947 1-270). The procedure, abridged: as §1
The target of a further test is SPIB (Homo sapiens, UniProt Q01892 1-262). The procedure, abridged:
as §1

The target of the next test is T6, ELK3 (Homo sapiens, UniProt P41970 1-407).
T6 sequence: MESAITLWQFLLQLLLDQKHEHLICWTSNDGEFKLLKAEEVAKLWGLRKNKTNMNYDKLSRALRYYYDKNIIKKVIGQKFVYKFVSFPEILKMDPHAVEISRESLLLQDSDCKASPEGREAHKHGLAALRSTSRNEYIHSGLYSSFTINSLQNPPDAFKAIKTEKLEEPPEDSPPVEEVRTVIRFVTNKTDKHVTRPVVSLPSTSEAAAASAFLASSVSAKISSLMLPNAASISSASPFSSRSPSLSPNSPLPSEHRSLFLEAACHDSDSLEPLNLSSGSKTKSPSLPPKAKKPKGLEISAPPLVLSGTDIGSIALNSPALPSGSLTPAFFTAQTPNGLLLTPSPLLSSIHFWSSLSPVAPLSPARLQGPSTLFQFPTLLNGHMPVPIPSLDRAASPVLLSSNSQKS
The essentials: as §1

The target of the next test is T7, FEV (Homo sapiens, UniProt Q99581 1-238).
T7 sequence: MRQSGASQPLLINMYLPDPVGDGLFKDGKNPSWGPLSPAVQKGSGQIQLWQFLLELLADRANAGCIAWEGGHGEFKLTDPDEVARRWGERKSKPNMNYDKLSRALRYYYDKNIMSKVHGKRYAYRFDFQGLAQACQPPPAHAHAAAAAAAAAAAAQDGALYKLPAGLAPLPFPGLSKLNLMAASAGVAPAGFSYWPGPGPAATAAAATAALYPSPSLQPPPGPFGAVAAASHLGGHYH
The essentials: as §1

In a further test the target is ETV5 (Homo sapiens, UniProt P41161 1-510). The procedure, abridged: as §1
The target in another test is T8, SPIC (Homo sapiens, UniProt Q8N5J4 1-248).
T8 sequence: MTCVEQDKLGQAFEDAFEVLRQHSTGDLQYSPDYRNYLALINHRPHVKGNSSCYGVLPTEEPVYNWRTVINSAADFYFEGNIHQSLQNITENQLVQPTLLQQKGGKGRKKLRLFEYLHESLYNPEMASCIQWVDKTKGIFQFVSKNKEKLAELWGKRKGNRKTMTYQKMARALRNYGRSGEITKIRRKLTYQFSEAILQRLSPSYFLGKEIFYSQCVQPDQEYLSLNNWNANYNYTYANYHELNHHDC
The essentials:
as §1

A further test concerns the target ELF4 (Homo sapiens, UniProt Q99607 1-663). The procedure, abridged: as §1
A further test deals with T9, ELK4 (Homo sapiens, UniProt P28324-2 1-405).
T9 sequence: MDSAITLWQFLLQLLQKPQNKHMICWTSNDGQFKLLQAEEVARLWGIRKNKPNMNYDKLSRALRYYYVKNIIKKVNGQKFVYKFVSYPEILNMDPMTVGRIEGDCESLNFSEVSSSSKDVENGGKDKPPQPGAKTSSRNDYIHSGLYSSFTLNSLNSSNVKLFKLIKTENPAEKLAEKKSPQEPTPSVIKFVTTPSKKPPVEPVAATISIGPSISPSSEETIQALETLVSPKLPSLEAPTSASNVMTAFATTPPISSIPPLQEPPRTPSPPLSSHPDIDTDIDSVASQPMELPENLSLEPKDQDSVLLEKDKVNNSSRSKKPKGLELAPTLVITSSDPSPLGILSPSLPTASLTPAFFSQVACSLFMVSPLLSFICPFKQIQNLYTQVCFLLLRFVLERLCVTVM
The procedure, abridged: as §1

The target in the next test is T10, ETV2 (Homo sapiens, UniProt O00321 1-342).
T10 sequence: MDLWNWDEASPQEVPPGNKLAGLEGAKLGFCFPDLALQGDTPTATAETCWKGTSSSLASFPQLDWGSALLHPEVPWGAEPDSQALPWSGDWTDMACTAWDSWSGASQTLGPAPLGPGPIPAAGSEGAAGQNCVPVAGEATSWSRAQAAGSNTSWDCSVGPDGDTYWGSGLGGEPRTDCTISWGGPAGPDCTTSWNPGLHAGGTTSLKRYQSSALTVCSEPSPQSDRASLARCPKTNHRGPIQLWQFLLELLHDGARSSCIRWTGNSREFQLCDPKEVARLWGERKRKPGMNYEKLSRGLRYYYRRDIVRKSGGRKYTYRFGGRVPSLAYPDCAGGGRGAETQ
The essentials:
as §1

A further test concerns the target T11, ELF3 (Homo sapiens, UniProt P78545 1-371).
T11 sequence: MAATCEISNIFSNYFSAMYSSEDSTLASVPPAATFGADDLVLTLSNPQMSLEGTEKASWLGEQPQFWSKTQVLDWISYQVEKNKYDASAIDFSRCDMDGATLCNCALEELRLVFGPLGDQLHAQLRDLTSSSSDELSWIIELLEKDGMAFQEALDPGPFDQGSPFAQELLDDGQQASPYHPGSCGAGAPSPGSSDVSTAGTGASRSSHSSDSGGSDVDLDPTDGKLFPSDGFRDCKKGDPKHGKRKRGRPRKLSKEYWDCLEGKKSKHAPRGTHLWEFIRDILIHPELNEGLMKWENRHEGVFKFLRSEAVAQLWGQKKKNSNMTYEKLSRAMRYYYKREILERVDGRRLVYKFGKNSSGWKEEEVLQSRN
The procedure, abridged:
as §1

The target of the next test is ETV1 (Homo sapiens, UniProt P50549 1-477). The essentials:
as §1

ETV5, sequence (P41161 whole entry): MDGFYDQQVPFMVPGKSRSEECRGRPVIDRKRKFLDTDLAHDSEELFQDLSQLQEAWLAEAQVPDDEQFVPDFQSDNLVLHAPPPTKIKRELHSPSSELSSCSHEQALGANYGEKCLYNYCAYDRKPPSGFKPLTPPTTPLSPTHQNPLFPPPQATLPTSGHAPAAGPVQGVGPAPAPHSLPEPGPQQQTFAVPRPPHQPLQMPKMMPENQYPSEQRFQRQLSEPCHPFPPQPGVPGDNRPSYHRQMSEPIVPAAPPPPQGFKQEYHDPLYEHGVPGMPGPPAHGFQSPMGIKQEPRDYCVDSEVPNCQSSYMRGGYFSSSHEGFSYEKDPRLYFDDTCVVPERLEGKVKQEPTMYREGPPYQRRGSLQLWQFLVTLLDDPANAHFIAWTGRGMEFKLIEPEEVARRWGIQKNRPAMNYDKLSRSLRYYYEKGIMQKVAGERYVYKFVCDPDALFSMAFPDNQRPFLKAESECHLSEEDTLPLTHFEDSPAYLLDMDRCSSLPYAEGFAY
ETV1, sequence (P50549 whole entry): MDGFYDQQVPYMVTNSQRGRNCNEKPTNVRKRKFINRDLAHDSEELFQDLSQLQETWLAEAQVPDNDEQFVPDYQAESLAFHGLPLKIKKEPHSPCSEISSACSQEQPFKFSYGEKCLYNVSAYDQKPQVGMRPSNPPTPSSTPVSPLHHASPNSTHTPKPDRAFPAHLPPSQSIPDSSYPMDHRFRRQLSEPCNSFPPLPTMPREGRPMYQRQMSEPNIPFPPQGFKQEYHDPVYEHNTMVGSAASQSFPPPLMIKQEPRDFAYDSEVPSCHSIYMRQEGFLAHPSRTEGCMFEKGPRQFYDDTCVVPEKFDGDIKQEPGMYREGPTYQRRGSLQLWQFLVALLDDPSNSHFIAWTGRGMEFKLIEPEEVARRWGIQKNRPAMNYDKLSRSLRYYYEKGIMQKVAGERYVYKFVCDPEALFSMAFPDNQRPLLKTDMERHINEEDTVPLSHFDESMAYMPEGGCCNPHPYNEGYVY
SPIB, sequence (Q01892 whole entry): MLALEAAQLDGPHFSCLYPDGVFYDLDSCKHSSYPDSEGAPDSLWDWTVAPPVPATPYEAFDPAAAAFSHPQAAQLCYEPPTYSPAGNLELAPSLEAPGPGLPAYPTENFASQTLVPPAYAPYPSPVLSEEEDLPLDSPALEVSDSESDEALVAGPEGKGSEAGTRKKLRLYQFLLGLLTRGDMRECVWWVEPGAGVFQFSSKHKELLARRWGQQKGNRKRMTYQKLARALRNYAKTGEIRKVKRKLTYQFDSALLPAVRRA
ELF1, sequence (P32519 whole entry): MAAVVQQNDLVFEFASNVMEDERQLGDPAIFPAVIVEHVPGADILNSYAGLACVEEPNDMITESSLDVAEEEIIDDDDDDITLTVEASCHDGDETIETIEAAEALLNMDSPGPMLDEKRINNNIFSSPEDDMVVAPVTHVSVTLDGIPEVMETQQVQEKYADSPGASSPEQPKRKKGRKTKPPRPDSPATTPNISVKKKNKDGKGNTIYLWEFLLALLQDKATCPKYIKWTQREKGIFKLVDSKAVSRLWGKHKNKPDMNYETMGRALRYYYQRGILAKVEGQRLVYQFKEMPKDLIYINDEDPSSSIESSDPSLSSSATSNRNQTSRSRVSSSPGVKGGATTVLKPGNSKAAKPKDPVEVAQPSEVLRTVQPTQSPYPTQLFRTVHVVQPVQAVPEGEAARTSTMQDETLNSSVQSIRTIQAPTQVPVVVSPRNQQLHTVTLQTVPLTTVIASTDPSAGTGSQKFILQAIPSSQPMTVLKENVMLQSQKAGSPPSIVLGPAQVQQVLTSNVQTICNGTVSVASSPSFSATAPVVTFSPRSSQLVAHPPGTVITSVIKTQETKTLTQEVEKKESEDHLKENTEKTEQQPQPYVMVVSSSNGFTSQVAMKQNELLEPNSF
ELF4, sequence (Q99607 whole entry): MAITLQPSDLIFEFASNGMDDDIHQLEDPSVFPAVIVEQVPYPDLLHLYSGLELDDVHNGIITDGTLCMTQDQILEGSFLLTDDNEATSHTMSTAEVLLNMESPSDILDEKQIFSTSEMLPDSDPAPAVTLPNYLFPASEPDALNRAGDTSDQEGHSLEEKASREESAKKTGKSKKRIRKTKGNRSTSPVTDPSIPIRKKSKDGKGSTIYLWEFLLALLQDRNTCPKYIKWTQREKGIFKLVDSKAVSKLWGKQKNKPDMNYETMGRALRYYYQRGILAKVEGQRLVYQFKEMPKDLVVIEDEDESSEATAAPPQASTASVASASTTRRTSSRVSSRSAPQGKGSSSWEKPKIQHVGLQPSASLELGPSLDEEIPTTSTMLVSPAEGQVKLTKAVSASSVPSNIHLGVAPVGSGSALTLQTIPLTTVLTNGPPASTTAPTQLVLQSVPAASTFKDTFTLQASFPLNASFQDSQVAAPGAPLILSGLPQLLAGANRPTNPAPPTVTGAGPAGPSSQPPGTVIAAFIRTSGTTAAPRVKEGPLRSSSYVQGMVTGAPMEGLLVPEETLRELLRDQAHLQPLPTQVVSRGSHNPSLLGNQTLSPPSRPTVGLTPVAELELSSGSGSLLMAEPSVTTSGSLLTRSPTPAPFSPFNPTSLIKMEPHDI

For the sequence TCCGCG, the binding signal was 1.25 fold enrichment (6-mer frequency, TF over GST control) in the test with FLI1; 1.27 fold enrichment (6-mer frequency, TF over GST control) in the test with ELK1; 1.03 fold enrichment (6-mer frequency, TF over GST control) in the test with GABPA; 1.41 fold enrichment (6-mer frequency, TF over GST control) with ERG; 1.2 fold enrichment (6-mer frequency, TF over GST control) with ELF1; 1.23 fold enrichment (6-mer frequency, TF over GST control) in the test with EHF. Moreover, the binding signal was 1.3 fold enrichment (6-mer frequency, TF over GST control) with SPI1; 1.36 fold enrichment (6-mer frequency, TF over GST control) with SPIB; 1.14 fold enrichment (6-mer frequency, TF over GST control) with ELK3; 1.2 fold enrichment (6-mer frequency, TF over GST control) with FEV; 1.33 fold enrichment (6-mer frequency, TF over GST control) in the test with ETV5; 1.18 fold enrichment (6-mer frequency, TF over GST control) in the test with SPIC. In addition, the binding signal with ELF4 was 1.23 fold enrichment (6-mer frequency, TF over GST control); with ELK4, 1.32 fold enrichment (6-mer frequency, TF over GST control); with ETV2 it was 1.32 fold enrichment (6-mer frequency, TF over GST control); with ELF3, 1.08 fold enrichment (6-mer frequency, TF over GST control); in the test with ETV1, 1.33 fold enrichment (6-mer frequency, TF over GST control).
As for GATGCA, the binding signal in the test with FLI1 was 1.15 fold enrichment (6-mer frequency, TF over GST control); with ELK1 it was 1.14 fold enrichment (6-mer frequency, TF over GST control); in the test with GABPA, 1.18 fold enrichment (6-mer frequency, TF over GST control); with ERG it was 1.11 fold enrichment (6-mer frequency, TF over GST control); in the test with ELF1, 1.06 fold enrichment (6-mer frequency, TF over GST control); with EHF it was 1.2 fold enrichment (6-mer frequency, TF over GST control). The binding signal in the test with SPI1 was 1.06 fold enrichment (6-mer frequency, TF over GST control); with SPIB, 1.23 fold enrichment (6-mer frequency, TF over GST control); with ELK3, 1.16 fold enrichment (6-mer frequency, TF over GST control); with FEV, 1.12 fold enrichment (6-mer frequency, TF over GST control); with ETV5, 1.13 fold enrichment (6-mer frequency, TF over GST control); with SPIC, 1.17 fold enrichment (6-mer frequency, TF over GST control). Also, the binding signal is 1.23 fold enrichment (6-mer frequency, TF over GST control) with ELF4; 1.19 fold enrichment (6-mer frequency, TF over GST control) with ELK4; 1 fold enrichment (6-mer frequency, TF over GST control) with ETV2; 1.16 fold enrichment (6-mer frequency, TF over GST control) in the test with ELF3; 1.04 fold enrichment (6-mer frequency, TF over GST control) with ETV1.

Values taken from paper PMC7862700, “An all-to-all approach to the identification of sequence-specific readers for epigenetic DNA modifications on cytosine”.
